Assay results published in PubChem BioAssay.
The source made the active and inactive calls. Unless noted, no rule for the calls is given here.

What was measured:
[1] = resazurin metabolic signal in HepG2 cells – cell-based, resazurin fluorescence, 24 h, PK04 Diversity Set, profiling panel (AID 1172); details: HepG2 viability, higher = more signal; also: test concentration not given here
[2] = budding yeast growth changes without added modifier – OD600, strain BY4716, 24 h, basal condition, primary screen (AID 1173); details: S. cerevisiae BY4716 growth, OD600, 24 h; higher = more signal, called active from +8 up or from −8 down
[3] = viability profiling in MM1S myeloma cells – cell-based, resazurin fluorescence, basal, 24 h, PK04 Diversity Set, profiling panel (AID 1174); details: higher = more signal, called active from +8 up or from −8 down;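 also: MM1S multiple myeloma cell line; test concentration not given here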
[4] = target: Dihydroorotate dehydrogenase (quinone), mitochondrial (Plasmodium falciparum (isolate 3D7)) (UniProt Q08210); assay: inhibition of P. falciparum DHODH – biochemical, C-terminal His tag, absorbance 600 nm, primary screen (AID 1175); details: PfDHODH enzyme, DCIP absorbance 600 nm; higher = more signal, called active from +8 up or from −8 down;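 also: recombinant parasite enzyme with a five histidine tag at its C terminus; test concentration not given here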
Sequence of Dihydroorotate dehydrogenase (quinone), mitochondrial (Plasmodium falciparum (isolate 3D7)) (Q08210 whole entry, looked up): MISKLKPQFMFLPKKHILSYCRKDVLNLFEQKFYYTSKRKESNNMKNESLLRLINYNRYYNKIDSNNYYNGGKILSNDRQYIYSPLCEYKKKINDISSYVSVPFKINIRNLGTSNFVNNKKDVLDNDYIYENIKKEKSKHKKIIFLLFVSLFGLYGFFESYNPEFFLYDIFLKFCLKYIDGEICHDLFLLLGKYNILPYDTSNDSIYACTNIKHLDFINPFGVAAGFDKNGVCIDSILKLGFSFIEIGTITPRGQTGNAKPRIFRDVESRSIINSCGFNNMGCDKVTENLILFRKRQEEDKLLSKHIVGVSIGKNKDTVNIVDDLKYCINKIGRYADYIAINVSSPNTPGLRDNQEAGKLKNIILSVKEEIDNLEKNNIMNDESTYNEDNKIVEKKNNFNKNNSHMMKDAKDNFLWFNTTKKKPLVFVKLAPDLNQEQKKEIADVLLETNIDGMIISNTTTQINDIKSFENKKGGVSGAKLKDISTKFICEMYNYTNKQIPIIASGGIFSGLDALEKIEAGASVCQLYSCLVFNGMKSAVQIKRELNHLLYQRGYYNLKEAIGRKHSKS

[5] = inhibition of PAO1 biofilm formation – strain PAO1, LB-PBS medium, absorbance 600 nm, primary screen (AID 1176); also: test concentration not given here; details: P. aeruginosa PAO1 growth/biofilm, A600, 12 h; higher = more signal
[6] = growth modulation of vineyard yeast isolate – strain RM11-1a, OD600, basal, 24 h, primary screen (AID 1177);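 also: cultures grown under basal conditions with no added stressor; test concentration not given here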; details: S. cerevisiae RM11-1a growth, OD600, 24 h; higher = more signal, called active from +8 up or from −8 down
[7] = growth of efflux-deficient E. coli DRC39 – strain DRC39, OD650, 24 h, E. coli filamentation inducers, primary screen (AID 1178);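 also: growth measured as culture turbidity by optical density at 650 nm; test concentration not given here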; details: E. coli DRC39 acrAB, higher = more signal, called active from +8 up or from −8 down
[8] = growth of efflux-deficient E. coli DRC39 – strain DRC39, OD650, 48 h, E. coli filamentation inducers, primary screen (AID 1179);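 also: screen aims at cell division blockers that make cells filament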; details: E. coli DRC39 delta-acrAB growth, higher = more signal, called active from +8 up or from −8 down
[9] = viability profiling in RPMI8226 myeloma cells – cell-based, resazurin fluorescence, basal, 24 h, PK04 Diversity Set, profiling panel (AID 1180); details: higher = more signal;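 also: RPMI8826 multiple myeloma cell line at 5000 cells per well; test concentration not given here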
[10] = target: E3 ubiquitin-protein ligase XIAP (Homo sapiens) (UniProt P98170); assay: small molecules binding XIAP protein – biophysical, small-molecule microarray, fluorescence 635 nm, primary screen (AID 1181); details: higher = more signal;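 also: score merges 667 nm emission and signal to noise over triplicate slides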
Sequence of E3 ubiquitin-protein ligase XIAP (Homo sapiens) (P98170 whole entry, looked up): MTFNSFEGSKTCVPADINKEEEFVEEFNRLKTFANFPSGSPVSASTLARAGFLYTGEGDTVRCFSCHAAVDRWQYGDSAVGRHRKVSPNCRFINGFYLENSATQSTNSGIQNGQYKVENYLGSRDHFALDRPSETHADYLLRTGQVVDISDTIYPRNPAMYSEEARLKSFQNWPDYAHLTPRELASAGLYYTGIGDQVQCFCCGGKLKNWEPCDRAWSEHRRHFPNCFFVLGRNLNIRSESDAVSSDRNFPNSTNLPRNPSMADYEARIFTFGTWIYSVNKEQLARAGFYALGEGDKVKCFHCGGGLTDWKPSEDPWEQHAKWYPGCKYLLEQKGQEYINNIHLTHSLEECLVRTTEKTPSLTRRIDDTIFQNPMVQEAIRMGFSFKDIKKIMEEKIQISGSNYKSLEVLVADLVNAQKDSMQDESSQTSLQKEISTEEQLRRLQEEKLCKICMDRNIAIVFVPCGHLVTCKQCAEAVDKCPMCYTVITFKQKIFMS

SMILES	z-score [1]	z-score [2]	z-score [3]	composite z-score [4]	z-score [5]	z-score [6]	z-score [7]	z-score [8]	z-score [9]	composite z-score [10]
Cc1nc2cc(Br)ccc2c(=O)n1Cc1cccc(O)c1	0.674	-0.496 (inactive)	-1.23 (inactive)	0.0596 (inactive)	1.38 (inactive)	0.0164 (inactive)	0.381 (inactive)	0.776 (inactive)	-0.505	0.0674
[N-]=[N+]=NCc1ccccc1[C@H]1OC(c2ccc(OCCCO)cc2)=N[C@@]1(CCS(=O)(=O)c1ccccc1)C(=O)NCc1ccccc1	1.18	0.879 (inactive)	-0.0789 (inactive)	0.786 (inactive)	-0.4 (inactive)	2.19 (inactive)	1.01 (inactive)	0.536 (inactive)	0.032	0.129
[N-]=[N+]=Nc1ccccc1C[C@]1(C(=O)O)N=C(c2ccc(OCCCO)cc2)O[C@H]1c1ccccc1N=[N+]=[N-]	0.675	-2.36 (inactive)	-0.0953 (inactive)	0.463 (inactive)	1.13 (inactive)	-0.296 (inactive)	2.43 (inactive)	0.76 (inactive)	-0.215	-0.145
C=C(/C(=C/C[C@@H](OC(C)=O)c1ccc(CO)o1)c1cc(C(=O)OC)ccc1OC)C(C)C	-0.0187	-0.367 (inactive)	-0.912 (inactive)	-0.805 (inactive)	0.731 (inactive)	0.4 (inactive)	0.769 (inactive)	0.533 (inactive)	-0.0967	0.146
COCCOC(=O)N1C(=O)[C@@]2(c3cc(C#Cc4ccc(OC)cc4)ccc31)[C@H](C(=O)NC[C@H](O)c1ccccc1)[C@H]1C(=O)O[C@H](c3ccccc3)[C@H](c3ccccc3)N1[C@@H]2c1ccc(OCCO)cc1	1.21	1.95 (inactive)	0.0406 (inactive)	1.86 (inactive)	1.93 (inactive)	2.67 (inactive)	0.14 (inactive)	-0.35 (inactive)	-0.285	-0.0883
COCCCNC(=O)[C@@]1(Sc2ccc(C)cc2)CC(=O)N(Cc2ccccc2Cl)[C@@H]1c1ccc(CO)cc1I	0.0727	-3.06 (inactive)	-3.21 (inactive)	-2.66 (inactive)	0.242 (inactive)	-1.07 (inactive)	0.0085 (inactive)	-0.0682 (inactive)	-2.38	-0.138
COc1ccc(CCNC(=O)[C@@]2(Cc3ccccc3I)c3ccccc3C(=O)N(Cc3ccccc3Cl)[C@H]2c2ccc(CO)cc2)cc1	-0.0135	-0.564 (inactive)	0.0755 (inactive)	-0.902 (inactive)	0.751 (inactive)	-0.377 (inactive)	-0.432 (inactive)	-0.638 (inactive)	-0.978	0.262
CCCCC(=O)N(CCN1CCOCC1)[C@@H]1CC(C(=O)NCCO)=C[C@H](Oc2c(I)cc(CO)cc2OC)[C@H]1O	0.246	-1.23 (inactive)	0.0671 (inactive)	0.229 (inactive)	0.118 (inactive)	0.615 (inactive)	1.34 (inactive)	1.15 (inactive)	0.29	-0.22
C=C(/C(=C/C[C@@H](OC(C)=O)c1ccc(OCCO)cc1)c1cc(C(=O)OC)ccc1OC)C(C)C	-0.459	-0.0855 (inactive)	-0.53 (inactive)	-5.7 (inactive)	0.437 (inactive)	0.492 (inactive)	-0.0333 (inactive)	0.0954 (inactive)	-0.161	0.0546
[N-]=[N+]=NCc1ccccc1[C@@H]1OC(c2ccc(OCCCO)cc2)=N[C@]1(Cc1ccccc1N=[N+]=[N-])C(=O)N1CCCCC1	0.56	-0.139 (inactive)	-1.98 (inactive)	0.303 (inactive)	0.327 (inactive)	1.09 (inactive)	-0.0949 (inactive)	0.599 (inactive)	-2.88	0.172
CC(C)[C@H]1NC(=O)[C@@]23C(=O)N[C@@H](Cc4ccccc4)C2[C@H](C)[C@@]2(C)O[C@H]2C3/C=C/C/C=C\CNC(=O)[C@H](Cc2ccccc2)NC1=O (stereo not given in full)	-0.875	-0.516 (inactive)	-0.504 (inactive)	-0.141 (inactive)	-0.377 (inactive)	-0.472 (inactive)	-0.0953 (inactive)	-1.2 (inactive)	-1.26	-0.288
C=C(C(=O)CC[C@@H](OC(=O)c1ccccc1-c1ccccc1C(=O)O)c1ccccc1OCCO)C(C)C	0.942	-2.55 (inactive)	0.132 (inactive)	-1.52 (inactive)	0.743 (inactive)	-0.639 (inactive)	0.475 (inactive)	0.13 (inactive)	0.131	0.209
